# Most compounds without a hit are left out; they make up all but 9.2% or so of the library.
# ELG1 repair inh: ELG1-dependent DNA repair inhibition; HEK293T ELG1-luciferase reporter, luminescence, 16 h; DNA damage induced by 5-fluorouridine; Potency, µM (series often up to 46.1 µM), inactives show at the top dose activity change, negative = inhibition, actives largely listed as inhibitors; actives 2.3% (n = 330,000); AID 504467; note: % is set by controls: 0 for no effect and ±100 for the full control effect; nearly all actives have a fitted effect of over 55% in size
#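 HEK293T cells expressing luciferase-tagged ELG1 (2,000/well) received 5-Fluorouridine plus compound or DMSO for 16 hr at 37 °C. Luciferase was read by ONE-Glo luminescence after 30 min at room temperature.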
# ELG1 genotoxic: inducers of genotoxicity in HEK293T ELG1-luciferase cells | actives 1.3% (n = 330,000) | Potency, µM (doses to about 46 µM), for inactives: at the top dose activity change, positive = activation, actives largely listed as activators | AID 504466 | HEK293T ELG1-luciferase reporter, luminescence, 16 h; note: % of control where 0% means no effect; nearly all actives have a fitted effect of over 60% in size
#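 Screening used a luciferase reporter fused to human ELG1 in HEK293T cells. Luminescence was read on a CCD plate imager after 16 hr exposure and 30 min ONE-Glo incubation.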
# SMN2 splice enh: SMN2 splice variant enhancement. HEK293 SMN2-luciferase splicing reporter, luminescence, 30-36 h. Potency, µM (series often up to 46.1 µM), for the others: at the top dose activity change, positive = activation, actives largely listed as activators. actives 2.8% (n = 210,000); note: % of control where 0% means no effect; nearly all actives have a fitted effect of over 55% in size
#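 qHTS luciferase splicing reporter: luminescence rises when SMN2 exon 7 is included in transfected HEK293 cells. Compound exposure lasted 30-36 h at 37C, with 4.5 mM final sodium butyrate as control, followed by a ONE-Glo read.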
# FLuc modulator: inhibits or activates purified firefly luciferase, miR-21 counter-screen. purified FLuc, Km substrates, luminescence inhibition. Potency, µM (highest dose often 57.5 µM), inactives show at the highest dose activity change, negative = inhibition, most hits filed as inhibitors. actives 6.9% (n = 360,000). AID 588342;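 note: plate controls were vehicle for no effect and reference inhibitor for full effect; nearly all actives have a fitted effect of over 55% in size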
# Target sequence (P08659 whole entry, looked up): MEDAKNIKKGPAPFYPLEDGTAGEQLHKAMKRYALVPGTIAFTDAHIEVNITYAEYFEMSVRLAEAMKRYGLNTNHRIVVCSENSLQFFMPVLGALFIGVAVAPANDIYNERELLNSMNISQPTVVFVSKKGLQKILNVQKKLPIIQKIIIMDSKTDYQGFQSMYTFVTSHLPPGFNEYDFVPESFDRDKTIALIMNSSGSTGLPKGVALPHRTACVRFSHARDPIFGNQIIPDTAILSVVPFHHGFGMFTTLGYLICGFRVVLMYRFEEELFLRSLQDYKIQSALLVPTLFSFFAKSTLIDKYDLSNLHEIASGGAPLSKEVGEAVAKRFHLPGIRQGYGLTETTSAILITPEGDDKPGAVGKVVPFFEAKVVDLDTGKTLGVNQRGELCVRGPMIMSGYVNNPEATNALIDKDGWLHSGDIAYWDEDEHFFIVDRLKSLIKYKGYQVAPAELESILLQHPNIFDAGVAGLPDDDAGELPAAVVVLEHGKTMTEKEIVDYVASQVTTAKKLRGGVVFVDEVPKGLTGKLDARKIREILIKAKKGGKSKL
#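 Purified P. pyralis luciferase (10nM final) with 10uM D-luciferin and 10uM ATP (Km levels) in 50mM Tris acetate pH 7.5, 10mM Mg acetate, 0.01% Tween-20, 0.05% BSA; qHTS 6-point titration, ~60 µM downward; luminescence read.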
# Rab9 promoter act: activates the Rab9 promoter; actives 2.8% (n = 320,000); Huh7 Rab9 promoter-luciferase reporter, luminescence, 24 h; Potency, µM (doses to about 9.22 µM), without a hit: at the highest dose activation, negative = inhibition, hits mostly activators; note: % of control where 0% means no effect; nearly all actives have a fitted effect of over 60% in size
#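 Cells were plated at 1500 per well in reduced-serum medium with 10% FBS and left 2 h. Compound in DMSO was then added for 24 h at 37 °C. Reporter signal was read by luminescence after 10 min with luciferase detection reagent.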
# NPC1 prom act: activates the NPC1 promoter; Huh7 NPC1 promoter luciferase reporter, 24 h; Potency, µM (series often up to 9.22 µM), for inactives: at the highest dose activation, hits mostly activators; actives 2.4% (n = 320,000); AID 485313; note: % of control where 0% means no effect; nearly all actives have a fitted effect of over 60% in size
#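 Huh7 reporter cells (NPC1 promoter driving luciferase) are dosed with compound for 24 h at 37 °C, 5% CO2; luciferase detection reagent is then added and luminescence measured after 10 min at ambient temperature.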
# Starred values were filed as active, the others as inactive; ? = inconclusive; / = no result given; [ ] = another dose, or the depositor's remark. Calls come from the whole dose curve; as a rule, active = well fitted curve in the direction sought with a large enough effect; inconclusive = small, poorly fitted or top-dose-only effect, or another doubt; inactive = no such curve, though single readings can be large; an effect the other way counts as inactive or inconclusive. Potency is the fitted concentration of half-maximal effect.
SMILES,ELG1 repair inh,ELG1 genotoxic,SMN2 splice enh,FLuc modulator,Rab9 promoter act,NPC1 prom act
Oc1ccc2ccccc2c1C=NCc1cn2ccsc2n1,2%,2%,9%,19µM*,-3%,-3%
c1ccc(-c2cc3ncccc3cn2)cc1,?,?,/,?,-4%,?
CCOc1ccccc1CNS(=O)(=O)c1cnc(N)nc1,/,/,/,-2%,/,/
Cc1c(C(=O)NC(=S)NCC(C)C)oc2ccccc12,?,?,13µM*,3µM*,?,2.8µM*
C/C(=N\NC(=O)c1cc(C(C)C)[nH]n1)c1ccncc1,?,9%,/,?,?,?
CCc1ccc(-c2cn(-c3nc(C)cc(C)n3)c(=N)o2)cc1,-2%,-8%,2%,5.4µM*,0%,2%
Cc1ccc(-c2nnc(Nc3ccc(Cl)c(Cl)c3)c3ccccc23)cc1S(=O)(=O)N(C)C,/,/,-3%,-2%,/,/
CC(=O)N1c2ccccc2CC1C(=O)N1CCN(c2cccc(Cl)c2)CC1 (stereo not given),/,/,/,-3%,/,/
O=C1COc2ccc(C(=O)COC(=O)c3cc(S(=O)(=O)N4CCOCC4)ccc3F)cc2N1,32%,2%,/,?,7%,-1%
COc1ccc(Nc2cc(C(=O)N3CCc4ccccc4C3)c3ccccc3n2)c(OC)c1,21µM*,-19%,-9%,15µM*,-1%,-1%
COc1ccc(/C=C2\SC(=S)N(CCCC(=O)N3CCN(C)CC3)C2=O)cc1,3%,1%,/,15µM*,-11%,-4%
O=C(Nc1cccc(F)c1)N1CCCC2(CCN(C(=O)c3csnn3)CC2)C1,/,/,-6%,/,/,/
CCC(=O)N1CCN(c2ccccc2NC(=O)c2ccc(-c3cccc([N+](=O)[O-])c3)o2)CC1,9.2µM*,-6%,-9%,-13%,-2%,0%
C/C(=N/NC(=O)c1cc(-c2ccc(Br)s2)[nH]n1)c1ccco1,-14%,4%,-10%,24µM*,-8%,1%
O=S(=O)(O)c1nc2ccccc2n1Cc1cccc2ccccc12,0%,-1%,/,-9%,1%,-1%
CC(OC(=O)c1ccc(OCC2CCCO2)cc1)C(=O)N(C)Cc1ccccc1 (stereo not given),9%,0%,/,-13%,-1%,2%
CCOC(=O)C1CCN(C(=O)c2nn(-c3ccc(OC)cc3)c(=O)c3c2c2ccccc2n3C)CC1,/,/,-3%,2%,/,/
O=C(NNc1nc2cc3c(cc2s1)OCO3)c1ccccc1,?,9%,22%,?,-1%,1%
Brc1cccc(CNc2nc3ccccc3n2CCN2CCOCC2)c1,9%,-7%,-3%,-1%,-7%,1%
COc1ccc(-c2nc3ccc(C(=O)NCC(OC)OC)cc3nc2-c2ccc(OC)cc2)cc1,16µM*,-5%,-15%,-10%,0%,-7%
O=C(COc1ccccc1Cl)NCCCNC(=O)c1cccnc1,0%,4%,/,-3%,0%,0%
CCCn1c(SCC(=O)NCCCN2CCCC2=O)nc2ccccc2c1=O,?,2%,/,/,/,/
Cc1cc(C(=O)CN2C(=O)C3CC=CCC3C2=O)c(C)n1-c1ccccc1 (stereo not given),?,?,-58%,0.67µM*,0.71µM*,0.56µM*
CCOc1ccc(/C=C2\SC(=S)NC2=O)cc1OC,39%,12%,/,12µM*,0%,5%
Cc1cc(C)n2c(nc3ccccc32)c1C(=O)NN,?,7%,/,0.38µM*,-1%,1%
SMILES,ELG1 repair inh,ELG1 genotoxic,SMN2 splice enh,FLuc modulator,Rab9 promoter act,NPC1 prom act
Cc1ccc(C(=O)Nc2ccc(C)c(S(=O)(=O)Nc3ccccc3Cl)c2)s1,21µM*,-3%,-52%,?,-3%,3%
O=C(CNC(=O)c1ccccc1)N/N=C/c1ccc([N+](=O)[O-])s1,6.5µM*,-17%,-41%,-6%,-15%,-2%
O=C(c1ccccc1)N1CCN(S(=O)(=O)c2ccc(Cl)c(C(F)(F)F)c2)CC1,-6%,2%,/,-2%,0%,0%
Cc1ccc(NC(=O)CN2C(=O)S/C(=C\c3ccc(-c4cccc(C(=O)O)c4C)o3)C2=O)cc1C,-4%,0%,18%,?,-4%,0%
Cc1ccc(CN(c2ccc(C(=O)Nc3ccc4c(c3)OCO4)cc2)S(C)(=O)=O)cc1,-13%,-3%,-1%,-16%,-1%,-3%
O=C(CC12CC3CC(C1)CC(CC(=O)NC1=NCCS1)(C3)C2)NC1=NCCS1,-1%,0%,-2%,5%,1%,-2%
COCCn1c(C)cc(C(=O)COC(=O)CCS(=O)(=O)c2ccc(C)cc2)c1C,?,19%,/,?,1%,1%
COc1ccc(CN(CC(=O)NCCc2ccccc2)C(=O)CCC(=O)Nc2cc(C)ccn2)cc1,-22%,-4%,/,3%,1%,-1%
O=C(Nc1cccc(S(=O)(=O)NCc2ccco2)c1)c1cc(-c2ccccc2)nc2ccccc12,21µM*,-12%,-49%,0%,-7%,-1%
COc1ccc(-n2nc(C(=O)NCC(=O)Nc3cc(OC)ccc3OC)c3ccccc3c2=O)cc1,13µM*,-16%,/,0%,-8%,-25%
COc1ccc2cc3cc(C(=O)Nc4cc(OC)c(OC)c(OC)c4)oc3nc2c1,16µM*,-14%,-9%,2%,-8%,-1%
O=c1c(Cl)c(Cl)cnn1Cc1nnc(-c2ccccc2Br)o1,10%,-24%,/,-19%,-48%,-48%
CCCOc1ccc(C(=O)Nc2ccc(S(=O)(=O)NC3=NCCCCC3)cc2)cc1,?,?,/,?,-6%,-3%
NNC(=O)c1cc2cc3ccccc3nc2s1,23%,-1%,1%,21µM*,26%,8%
COc1ccccc1-c1nnn(CC#N)n1,11%,-1%,-9%,1%,-8%,-4%
COc1ccc(Oc2ccc(C(F)(F)F)cc2N)cc1,19%,11%,/,17µM*,?,17%
Cn1c(=O)c2sccc2n(Cc2ccccc2)c1=O,21%,0%,/,0%,-2%,-7%
COc1cccc(/C=N/n2c(-c3ccco3)nc3ccccc3c2=O)c1,18µM*,2%,0.79µM*,13µM*,0.56µM*,0.4µM*
COc1ccc(-c2c(C)nn3c(N4CCCCCC4)cc(C)nc23)cc1OC,12µM*,-15%,/,?,-17%,-13%
Cc1ccc(-c2nc3ccccn3c2Nc2ccc3c(c2)OCCO3)o1,/,/,4%,?,/,/
COc1ccc(-c2cc3c(=O)n(CC(=O)NCCCN4CCN(Cc5ccccc5)CC4)ncn3n2)cc1,?,?,/,1.5µM*,?,?
COc1cc(C(=O)OCc2cc(=O)n3nc(C(C)C)sc3n2)cc(OC)c1OC,/,/,/,0%,/,/
Cc1cccc2cc(CN(CC3CCCO3)C(=S)NCc3ccco3)c(=O)[nH]c12 (stereo not given),18µM*,-1%,-38%,1%,-1%,-1%
COc1cc(O)cc2occ(-c3ccc(O)cc3)c(=O)c12,?,17%,/,?,2%,12%
